CRE-bla Fsk – alters forskolin-stimulated CRE reporter signaling in CHO cells; Potency, µM (series often up to 38.2 µM), for the others: at the highest dose activity change, negative = inhibition, most hits filed as activators; actives 2.5% (n = 71,000); CHO CRE-bla reporter (cAMP response element driving beta-lactamase), forskolin EC10, beta-lactamase ratio; active = well fitted activation curve with a large enough effect in the signal ratio, with a control signal flat, not every such curve was filed as active; inconclusive = small, poorly fitted or top-dose-only effect, or effect the other way, or a change in a side signal; the % refers to the signal ratio; note: potency is the fitted concentration of half-maximal effect; % of control where 0% means no effect
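Forskolin analogue NKH 477 at EC10 stimulated CRE-driven beta-lactamase in CHO cells alongside compound dilution series. Beta-lactamase was measured with CCF4, excitation 405 nm, emission ratio 460/530 nm.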
HADH2 inh – inhibitors of human HADH2 dehydrogenase; Q99714; AID 886; Potency, µM (highest dose often 57.1 µM), without a hit: top-dose activity change, negative = inhibition, most hits filed as inhibitors; actives 3.4% (n = 73,000); recombinant HADH2, NADH fluorescence, beta-hydroxybutyryl-CoA; note: potency is the fitted concentration of half-maximal effect; % is set by controls: 0 for no effect and ±100 for the full control effect; nearly all actives have a fitted effect of over 60% in size
Target sequence (Q99714 whole entry, looked up, one chain of several): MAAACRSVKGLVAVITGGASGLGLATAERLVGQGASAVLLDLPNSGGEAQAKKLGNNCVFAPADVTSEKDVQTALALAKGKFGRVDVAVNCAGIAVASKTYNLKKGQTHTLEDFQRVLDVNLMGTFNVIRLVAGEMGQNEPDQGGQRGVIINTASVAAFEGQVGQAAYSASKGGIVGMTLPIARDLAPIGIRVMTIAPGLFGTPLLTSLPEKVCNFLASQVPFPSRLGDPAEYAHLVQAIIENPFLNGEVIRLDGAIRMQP
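E. coli-expressed His-tagged HADH2 tested at 20 nM in alkaline Tris buffer (pH 9.0); oxidation of 90 uM beta-hydroxybutyryl-CoA with 1 mM NAD+ tracked fluorimetrically for 4 min.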
A350 autofl – A350 region autofluorescence. Compound autofluorescence, 340/450 nm, Alexa 350 dye-equivalents; stronger effect = higher value. max dye-equivalent concentration, M. actives 11% (n = 59,000); in the data active = max dye-equivalent concentration above about 10 nM; inconclusive = mostly about 1.1 nM to 9.6 nM
4MU fluor – compound fluoresces in the 4-MU spectral region | actives 11% (n = 59,000) | max dye-equivalent concentration, M | compound autofluorescence, 340/450 nm, 4-MU equivalents; stronger effect = higher value; in the data active = max dye-equivalent concentration above about 10 nM; inconclusive = mostly about 1.1 nM to 9.6 nM
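Intrinsic fluorescence at 340/450 nm (ex/em) was read after 15 min at room temperature in pH 8.0, 100 mM Tris. Each compound concentration expressed as 4-MU-equivalent concentration from a six-point 4-MU standard series on each plate.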
AID923 – qHTS Assay for Allosteric/Competitive Inhibitors of Caspase-1: Spectroscopic Profiling in AFC Spectral Region | actives 1.1% (n = 75,000) | AID 923, 2007 | Potency, µM (doses to about 57.5 µM), without a hit: at the highest dose fluorescence increase, hits mostly activators | compound fluorescence, AFC spectral region (405/520 nm); note: potency is the fitted concentration of half-maximal effect; 0% is about no effect
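Baseline compound fluorescence (AFC region, 405 nm ex/520 nm em) taken from the intercept of kinetic reads with 50 nM caspase-1 and 5 uM Ac-WEHD-AFC; normalized to an on-plate AFC standard curve; compounds titrated up to 57 uM.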
HSD17B inhib – HSD17B dehydrogenase inhibition | Q99714 | recombinant HSD17B10, NADH fluorescence kinetic | Potency, µM (titrated, usually from 57.1 µM), for inactives: at the top dose activity change, negative = inhibition, hits mostly inhibitors | actives 7.6% (n = 75,000);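 note: the protocol describes HADH2 (HSD17B10) and not the HSD17B4 of the title; potency is the fitted concentration of half-maximal effect; % is set by controls: 0 for no effect and ±100 for the full control effect; nearly all actives have a fitted effect of over 70% in size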
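20 nM HADH2, pH 9.0 Tris/Tween; cpd preinc 15 min RT; start w/ 1 mM NAD+ + 90 uM b-hydroxybutyryl-CoA; kinetic fluor ex360/em450 q30s x 4 min; delta last-first.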
An asterisk follows results filed as active; i = inactive; u = inconclusive; x = no result shown; [ ] = remark or other dose. Only some compounds are listed: those with a hit (about 14% of all), similar ones and a draw of the others. Unless noted, calls come from the whole dose curve; as a rule, active = well fitted curve in the direction sought with a large enough effect; inconclusive = small, poorly fitted or top-dose-only effect, or another doubt; inactive = no such curve, though single readings can be large; an effect the other way counts as inactive or inconclusive.

SMILES | CRE-bla Fsk | HADH2 inh | A350 autofl | 4MU fluor | AID923 | HSD17B inhib
COC(=O)CC[C@@H](C)[C@H]1CC[C@H]2[C@@H]3CC[C@@H]4C[C@H](O)CC[C@]4(C)[C@H]3C[C@H](O)[C@]12C | x | x | x | x | 0% | 10%
CCOC(=O)c1sc(NC(=O)c2ccc(Br)o2)cc1C | -2% | 8% | 2.3e-08M* | 1.7e-08M* | 0% | u
O=C1[C@H]2[C@H]3[C@H](O)[C@H](O)C/C(=N/OC[C@@H](O)COCc4ccco4)[C@H]3CC[C@@H]2C(=O)N1Cc1ccc2c(c1)OCO2 | x | 15%[11.4 µM] | x | x | -3%[11.5 µM] | 1%[11.4 µM]
C=C(N(C)C)[C@]1(C)C[C@H]1[C@H](NC(=O)CNC(=O)OCc1ccccc1)c1ccccc1 | -9% | 4% | x | x | 0% | 20%
CCOc1ccccc1-c1nc(-c2cc3ccccc3nc2OC)no1 | u | 4% | 1.2e-08M* | u | 13% | u
Cc1cc(N2CCCCC2)n2ncc(-c3ccc(Cl)cc3)c2n1 | u | u | 3.8e-07M* | 3.8e-07M* | 1% | 3.2µM*
CCCn1c2c(c(O)c(C(=O)Nc3ccc(OC)cc3)c1=O)CCCC2 | u | 8% | 4.1e-08M* | 5e-08M* | -1% | 32µM*
CC1(C)OC(C(O)(c2cc(F)c(F)c(F)c2)c2cc(F)c(F)c(F)c2)C(C(O)(c2cc(F)c(F)c(F)c2)c2cc(F)c(F)c(F)c2)O1 (stereo unspecified) | x | 21%[11.4 µM] | x | x | 0%[11.5 µM] | -15%[11.4 µM]
Cc1cc2c(nc1C)CCCCN2C[C@H](C)O/N=C\[C@@H](C)[C@H](OCc1ccccc1)C(C)C | x | 3%[11.4 µM] | x | x | -1%[11.5 µM] | -2%[11.4 µM]
Cc1sc2nc3c4ccccc4c(NCc4ccco4)nn3c(=O)c2c1C | u | u | 1.5e-07M* | 1.2e-07M* | 15% | 25µM*
N#CC1=C(O)C(c2ccccc2)n2c1nc(=O)c1ccccc12 (stereo unspecified) | u | -1% | 3.1e-07M* | 2.2e-07M* | 0% | 32µM*
O=C1C(Cl)=C(NCCN2CCOCC2)C(=O)c2ncccc21 | x | -10% | x | x | 7% | u
CCn1c2c(c3cc(Cl)ccc31)CCCC2=O | u | u | x | x | 1% | u
CCOc1cc(-c2nc3ccccn3c2NCC2CCCO2)ccc1O (stereo unspecified) | 15% | -27% | 2.8e-07M* | 2.4e-07M* | 19% | 32µM*
C=CCN(C(=O)CSc1nc2[nH]ncc2c(=O)n1-c1ccccc1OC)c1ccccc1 | u | 4% | i | i | 2% | 5%
CN(C)c1oc(-c2ccc(OCc3ccc(Cl)cc3)cc2)nc1C#N | -6% | 32µM* | 5.2e-08M* | 6.5e-08M* | 0% | 20µM*
O=c1cc(N=Nc2ccc(O)cc2)[nH]c(=O)[nH]1 | -6%[7.6 µM] | -13%[11.4 µM] | i | i | 0%[11.5 µM] | 4%[11.4 µM]
Cc1ccc(S(=O)(=O)/C(C#N)=C/c2c(N3CCN(C)CC3)nc3c(C)cccn3c2=O)cc1 | x | x | 1.1e-07M* | 9.9e-08M* | x | x
CCC1=C2CC[C@H]3C(=O)NC(=O)[C@H]3[C@H]2[C@@]2(C)C(=O)N(CC3CC3)C(=O)N2C1=O | x | x | x | x | -2% | 2%
O=C(c1ccco1)N1CCN(c2nc3ccccc3c(=O)n2-c2ccccc2)CC1 | -17% | 2% | u | u | -2% | u
COCCNc1oc(-c2ccc(Cl)cc2)nc1C#N | x | x | 9.5e-08M* | 8.5e-08M* | x | x
OC[C@H]1NC[C@@H](O)[C@@H](O)[C@H]1O | 1% | -2% | x | x | -2% | -18%
Cc1cc(=O)n2nc(-c3ccccc3)sc2c1C#N | -3% | 7% | 4.2e-08M* | 2.9e-08M* | -3% | 13µM*
N#Cc1ccc(CN2CC[C@@]3(CCCN(C(=O)c4ccco4)C3)C2)cc1 | -12% | 3% | i | i | 1% | -2%
CCOC(=O)c1cc(C#N)c(NCc2ccccc2)nc1C | u | -12% | u | i | -1% | 10µM*
SMILES | CRE-bla Fsk | HADH2 inh | A350 autofl | 4MU fluor | AID923 | HSD17B inhib
Cc1cc(=O)n2c(-c3ccccc3C)n[nH]c2n1 | -5% | -15% | 1.5e-07M* | 1.2e-07M* | -1% | -14%
O=C1c2ccccc2NC(c2ccc(F)cc2)N1Cc1ccco1 (stereo unspecified) | u | u | 4.4e-07M* | 7.1e-07M* | 8% | 32µM*
CCn1cnc2sc(C(=O)N(Cc3ccc(N(C)C)cc3)Cc3ccco3)c(C)c2c1=O | 13µM* | -13% | u | u | 2% | -13%
Cn1c(=O)c2c(SCC(=O)N3CCCc4ccccc43)nc(C3CC3)nc2n(C)c1=O | u | 3% | x | x | -1% | 1%
CCC1(C)Cc2nc3sc(C(=O)O)c(N)c3cc2CO1 (stereo unspecified) | 12% | -21% | 4.2e-08M* | 3.2e-08M* | 8% | u
CC(=O)Nc1c(C(=O)C2CC2)oc2ccccc12 | u | -14% | u | i | 0% | -12%
Cn1c(=O)c(CCc2ccccc2)nc2cnc(Oc3ccccc3)nc21 | u | 3% | u | u | 3% | -22%
Cc1sc2nc3n(c(=O)c2c1C)Cc1ccccc1-3 | -1% | 0% | 1.5e-07M* | 1.2e-07M* | 1% | u
COc1cccc(C(=O)Nc2c(C(N)=O)oc3ccccc23)c1 | 5µM* | u | x | x | -4% | -2%
CCC(C)NCC(=O)Nc1ccc(-c2nc3cc(NC(=O)CNC(C)CC)ccc3o2)cc1 (stereo unspecified) | -3% | u | 8.1e-08M* | 6.9e-08M* | -1% | 13µM*
CCCOC(=O)c1[nH]c2c(c1C)C(=O)CC(c1ccc(OC)c(OC)c1)C2 (stereo unspecified) | 7% | 11% | i | i | -2% | -9%
CCCc1nc(SCc2cccnc2)c2c(=O)n(C)c(=O)n(C)c2n1 | 4µM* | 5% | x | x | 0% | -11%
CCC(=O)Nc1c(-c2ccc(OC)cc2)c(=O)c2ccccc2n1C | 1% | -4% | i | i | 0% | -3%
CCOc1ccc(-c2nnc3ccc(SCC(=O)N4CCCCC4)nn23)cc1 | -4% | -4% | x | x | -1% | -2%
COc1ccc2nc(/N=C(\N)NC(=O)C(C)(C)C)nc(C)c2c1 | x | x | 1.9e-07M* | 1.7e-07M* | x | x
O=C(CSc1ccc2nnc(-c3ccc(F)cc3)n2n1)N1CCOCC1 | -2% | -4% | x | x | -1% | 20µM*
CCCC[C@@H]1C[C@H]1C(NC(=O)Cc1ccccc1)c1ccc(-c2ccccc2)cc1 (stereo partly specified) | 15% | 7% | x | x | 0% | 3%
COc1ccccc1CN1CC[C@@]2(CCCN(C(=O)c3cnccn3)C2)C1 | -2% | 7% | i | i | 3% | 3%
COCCNc1nc(-c2c(C)noc2C)nc2ccccc12 | u | -16% | i | i | 1% | u
COc1cccc(-c2nc(NCC3CCCO3)c3ccccc3n2)c1O (stereo unspecified) | x | x | i | i | x | x
